Screening data from PubChem.
Autofluor 339 – intrinsic fluorescence of library compounds, ex339/em460 – biochemical, MLSMR library, data from DPM-DC assay, artefact control, profiling panel; compound autofluorescence, ex339/em460 nm, NADH buffer; stronger effect = higher value; 1 = no-compound wells, NADH background; fluorescence fold increase at 10 µM; actives 5.5% (n = 65,000);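 active = at 10 µM, mean starting fluorescence two-fold or more over control wells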;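 also: signal is the first read of a kinetic run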
NADH enzymes – inhibition of NAD/NADH coupling enzymes, library profiling; coupled PK/LDH NADH assays, four targets; IC50, µM (series often up to 10 µM), without a hit: top-dose inhibition; actives 0.02% (n = 65,000); AID 774;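 active = single-dose screening hits from any of four coupled enzyme assays that gave an IC50 when retested across doses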;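 also: the DPM-DC format reads NADH fluorescence rather than 340 nm absorbance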
PMK inhibit – blocks S. pneumoniae phosphomevalonate kinase | AID 539 | inhibition, % at 10 µM | purified PMK, PK/LDH-coupled NADH absorbance 340 nm | actives 0.49% (n = 65,000);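 active = top-ranked compounds by inhibition in the single 10 µM screen, taking a fixed number of the strongest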;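 also: 0% = full reaction with DMSO carrier and 100% = background rate without enzyme reaction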
DPM-DC inhibit – blocks S. pneumoniae diphosphomevalonate decarboxylase; purified DPM-DC, PK/LDH coupled NADH fluorescence; calls only at 10 µM; actives 0.49% (n = 65,000); AID 556;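 active = the 320 compounds with the highest percent inhibition in the single-dose primary screen, excluding strongly autofluorescent ones, cut at about 32% in these data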;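 also: kinetic rate of NADH fluorescence loss reporting ADP formed by the decarboxylase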
Spn MK inh – inhibitors of Streptococcus pneumoniae mevalonate kinase; purified MK, PK/LDH-coupled NADH absorbance 340 nm; inhibition, % at 10 µM; AID 555; actives 0.48% (n = 65,000);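 active = ranked among the strongest by inhibition in the single 10 µM screen, a fixed top-ranked set picked for dose follow-up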
Abs 340nm – compound absorbs light at 340 nm. compound absorbance at 340 nm, fold over control. fold change at 10 µM. 65,000 tested, under 10 active;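 active = at 10 µM dose, initial 340 nm absorbance at least 2 fold that of control wells; inactive = change under 2 fold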;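 also: initial absorbance extrapolated from kinetic A340 decline of NADH oxidation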
Starred values were filed as active, the others as inactive. Compounds with a hit are over-represented: about 6.5% of the library has one in this group of screens.

`COc1cccc(CN2CCN(C(=O)c3cccc4ccccc34)CC2)c1OC` gave Autofluor 339 1.1, NADH enzymes 5%, PMK inhibit 9, DPM-DC inhibit inactive, Spn MK inh 7 and Abs 340nm 1.
Screening CC(=O)N1CCc2cc(S(=O)(=O)NC(CC(C)C)C(=O)Nc3ccc4c(c3)OCCO4)ccc21 (configuration not stated) returned Autofluor 339 1.1, NADH enzymes 8%, PMK inhibit 13, DPM-DC inhibit inactive, Spn MK inh 10 and Abs 340nm 0.98.
`COC(=O)c1cc(OC)c(OC)cc1NC(=O)Nc1ccccc1OC` gave Autofluor 339 2.1*, NADH enzymes 14%, PMK inhibit 13, Spn MK inh 15 and Abs 340nm 1.
Screening COC(=O)c1cc(COc2ccc3ccc(=O)oc3c2)c(C)o1 returned Autofluor 339 2.1*, NADH enzymes 5%, PMK inhibit 0, Spn MK inh 10 and Abs 340nm 1.1.
`NC(=O)CNC1CC(=O)N(CCc2ccccc2)C1=O` (configuration not stated) gave Autofluor 339 1.1, NADH enzymes 3%, PMK inhibit 0, DPM-DC inhibit inactive, Spn MK inh 8 and Abs 340nm 1.1.
`CC(C)(C)NC(=O)CSc1ncnc2c1nnn2Cc1ccccc1Cl` gave Autofluor 339 1.1, NADH enzymes 13%, PMK inhibit 40*, DPM-DC inhibit inactive, Spn MK inh 0 and Abs 340nm 1.
COc1ccc2cc(CN(Cc3cccnc3)S(=O)(=O)c3ccccc3)c(=O)[nH]c2c1 was read as Autofluor 339 2*, NADH enzymes 11%, PMK inhibit 11, DPM-DC inhibit inactive, Spn MK inh 7 and Abs 340nm 1.1.
For CC(C)CNc1oc(-c2ccc(F)cc2)nc1C#N the results were Autofluor 339 2.4*, NADH enzymes 2%, PMK inhibit 5, Spn MK inh 1 and Abs 340nm 1.
For C=CCc1ccc(OCCCCCN2CCOCC2)c(OC)c1 the results were Autofluor 339 1.1, NADH enzymes 15%, PMK inhibit 7, DPM-DC inhibit inactive, Spn MK inh 37 and Abs 340nm 1.
`Cc1cc2nc(-c3cccnc3SCC(=O)NCc3ccco3)[nH]c2cc1C` gave Autofluor 339 3.7*, NADH enzymes 8%, PMK inhibit 15, Spn MK inh 0 and Abs 340nm 1.1.
`O=C(C1CCN(S(=O)(=O)c2ccc(F)cc2)CC1)N1CC=C(c2ccccc2)CC1` gave Autofluor 339 1.1, NADH enzymes 5%, PMK inhibit 13, DPM-DC inhibit inactive, Spn MK inh 3 and Abs 340nm 1.1.
For Cc1nc2ccc3nc(NC(=O)c4ccco4)sc3c2s1 the results were Autofluor 339 1.3, NADH enzymes 12%, PMK inhibit 30*, DPM-DC inhibit inactive, Spn MK inh 1 and Abs 340nm 1.2.
For Cn1c(=O)[nH]c2cc(Cl)cnc21 the results were Autofluor 339 1.1, NADH enzymes 5%, PMK inhibit 10, DPM-DC inhibit inactive, Spn MK inh 0 and Abs 340nm 1.
For Cc1cnn(C(=S)NCC2CCCO2)c1 (configuration not stated) the results were Autofluor 339 1.1, NADH enzymes 2%, PMK inhibit 0, DPM-DC inhibit inactive, Spn MK inh 5 and Abs 340nm 1.
CN(C)CCNc1nc(-c2ccco2)c2c(c1C#N)CC(C)(C)OC2 was read as Autofluor 339 2.2*, NADH enzymes 5%, PMK inhibit 4, Spn MK inh 5 and Abs 340nm 1.1.
For O=C(c1ccc(N2CCOCC2)nc1)N1CCOCC1 the results were Autofluor 339 1.1, NADH enzymes 2%, PMK inhibit 7, DPM-DC inhibit inactive, Spn MK inh 0 and Abs 340nm 1.
`CCOC(=O)c1c(NC(=O)c2cc(C3CC3)on2)sc2c1CCCC2` gave Autofluor 339 2.1*, NADH enzymes 14%, PMK inhibit 27*, Spn MK inh 0 and Abs 340nm 1.1.
For CCC(C)(C)NC(=O)C(c1cccnc1)N(CCOC)C(=O)Cn1nnc2ccccc21 (configuration not stated) the results were Autofluor 339 1.1, NADH enzymes 2%, PMK inhibit 4, DPM-DC inhibit inactive, Spn MK inh 1 and Abs 340nm 1.1.
COc1cc(NC(=O)c2cc(-c3ccco3)on2)c(OC)cc1Cl was read as Autofluor 339 4.6*, NADH enzymes 5%, PMK inhibit 5, Spn MK inh 5 and Abs 340nm 1.1.
COc1cc(OC)c2c(C)cc(=O)oc2c1 was read as Autofluor 339 3.8*, NADH enzymes 14%, PMK inhibit 14, Spn MK inh 13 and Abs 340nm 1.
Screening COc1ccc(N2CCN(c3oc(-c4ccco4)nc3C#N)CC2)cc1 returned Autofluor 339 1.1, NADH enzymes 10%, PMK inhibit 13, DPM-DC inhibit inactive, Spn MK inh 16 and Abs 340nm 1.
CN(C)S(=O)(=O)c1cccc(-c2cn3ccccc3n2)c1 was read as Autofluor 339 1.8, NADH enzymes 2%, PMK inhibit 6, DPM-DC inhibit inactive, Spn MK inh 0 and Abs 340nm 1.
`COc1ccc2[nH]c(=O)c(CN(Cc3ccc(C)cc3)Cc3nnnn3CC3CCCO3)cc2c1` (configuration not stated) gave Autofluor 339 2.1*, NADH enzymes 15%, PMK inhibit 13, DPM-DC inhibit inactive, Spn MK inh 12 and Abs 340nm 1.1.
`COc1nc(-c2ccccc2)ccc1-c1noc(-c2cccnc2)n1` gave Autofluor 339 3.5*, NADH enzymes 12%, PMK inhibit 15, Spn MK inh 9 and Abs 340nm 1.1.
CCOc1ccc2[nH]c(=O)c(CN(CC3CCCN3CC)C(=O)NCc3ccccc3)cc2c1 (configuration not stated) was read as Autofluor 339 3.4*, NADH enzymes 10%, PMK inhibit 19, Spn MK inh 0 and Abs 340nm 1.
Screening Nc1c(S(=O)(=O)c2ccccc2)c2nc3ccccc3nc2n1/N=C/c1ccco1 returned Autofluor 339 1.8, NADH enzymes 7%, PMK inhibit 10, DPM-DC inhibit inactive, Spn MK inh 2 and Abs 340nm 1.2.
CCCCCn1c(=NC(C)=O)c(C#N)cc2c(=O)n3ccccc3nc21 was read as Autofluor 339 3.6*, NADH enzymes 7%, PMK inhibit 11, Spn MK inh 3 and Abs 340nm 1.1.
COC(=O)c1[nH]c2cccc(OC)c2c1NC(=O)CN1CC2(C)CC1CC(C)(C)C2 (configuration not stated) was read as Autofluor 339 2*, NADH enzymes 6%, PMK inhibit 4, DPM-DC inhibit inactive, Spn MK inh 1 and Abs 340nm 1.
